# Results reported in PubChem BioAssay AID1224860 (National Center for Advancing Translational Sciences (NCATS), 2016).
# Records with an inconclusive call do not appear. Unmarked numbers belong to inactive results. The source made the active and inactive calls. Calls come from the whole dose curve; as a rule, active = well fitted cell-killing curve with a large enough effect; inconclusive = small, poorly fitted or top-dose-only effect; inactive = flat fitted curve, though single readings scatter.
# Assay: Compound cytotoxicity measured by an ATP content assay as a counter-screen for lead compounds in human iPSC derived neural progenitor cells (hNPCs)
# Conditions: human iPSC-derived NPC viability, ATP luminescence; series mostly up to 46.1 µM; activity, negative = cytotoxicity: at the top concentration
# How it was run: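 hNPCs (human iPSC-derived) seeded 16–20 h, then exposed to compound for 6, 24 or 72 h at 37 C. ATP-content luminescence read after 10 min at room temperature; cytotoxicity expressed as percent inhibition of viability.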
Structure (SMILES),"activity, negative = cytotoxicity",Potency
COc1cc(NC(C)CCCN)c2ncccc2c1 (centres undefined),5.35%,–
Cc1cccc(C#Cc2ccccc2)n1,–,9.75 µM (active)
O=C1C[C@@H](c2ccc(O)cc2)Oc2cc(O)cc(O)c21,-6.55%,–
O=c1[nH]nc(Sc2ncc([N+](=O)[O-])s2)n1-c1ccc2c(c1)OCCO2,–,1.73 µM (active)
CC(O)=C(C#N)C(=O)Nc1ccc(C(F)(F)F)cc1,–,13.8 µM (active)
CC(C)c1ccc2oc3nc(N)c(C(=O)O)cc3c(=O)c2c1,–,3.46 µM (active)
Oc1ccc(/C=C/c2cc(O)cc(O)c2)cc1,–,9.75 µM (active)
CCCCCCCCCCCC(=O)[O][Sn]([CH2]CCC)([CH2]CCC)[O]C(=O)CCCCCCCCCCC,-2.8%,–
OCc1ccc(-c2ccc(-c3ccc(CO)s3)o2)s1,–,10.9 µM (active)
COc1ccnc2c1CCCCC2S(=O)c1nc2ccccc2[nH]1 (centres undefined),-9.47%,–
CC(C)(C)COc1ccc(-n2cc(C(=O)O)cn2)cc1C#N,-9.53% [at 88.3 µM],–
O=C(c1ccccc1)c1ccc2n1CCC2C(=O)O (centres undefined),6.4%,–
COc1cccc(-c2cc(=O)c3ccccc3o2)c1N,–,15.5 µM (active)
Cc1cc(O)c2c(c1)C(=O)c1cc(O)cc(O)c1C2=O,-12.6%,–
N[C@H](CSC(c1ccccc1)(c1ccccc1)c1ccccc1)C(=O)O,-15.9%,–
CN(C)c1ccc(/C=C2\C(=O)Nc3ccccc32)cc1,–,8.69 µM (active)
CN1CC(=O)N/C1=N/C(=O)Nc1cccc(Cl)c1,-7.62%,–
O=C(Nc1cc2cc[nH]c2cn1)c1ccccc1,–,0.346 µM (active)
O=C(Nc1ccc(C(=O)O)c(O)c1)c1ccccc1,-7.98%,–
